Holding throughout (assay): NCI-60 one-dose screen, 48 h (100 = growth as untreated, 0 = no growth, -100 = all killed)
Common to all, as to conditions: 10 µM unless noted

Assay [1] has as its system BT-549 breast.
Assay [2] deals with MDA-MB-435 melanoma.
The test system of assay [3] is SW-620 colon.
Assay [4] concerns MCF7 breast.
Assay [5] has as its system HCT-116 colon.
The test system of assay [6] is HCC-2998 colon.
Assay [7] concerns KM12 colon.

Compounds without any hit were thinned out: in the full panel of roughly 83,000, 20% have a hit.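 Step 1: grow cells in 96-well plates. Step 2: add test compound at a single concentration. Step 3: incubate 48 h. Step 4: record percent growth.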 A number with no mark means an inactive call. Active and inactive are the calls of the source. Rule for the calls: active = growth percent below 10; inactive = the rest.

For the molecule `O=CN1N=C(c2ccc(F)cc2)CC1c1cccc(Nc2ccnc3cc(C(F)(F)F)ccc23)c1` (centres undefined), the growth is 44.3% in assay [1]; 58.2% in assay [2]; 79.1% in assay [3]; 25.3% in assay [4]; 41.8% in assay [5]; 76.3% in assay [6]. In addition, the growth in assay [7] is 55.9%.

For the molecule `O=C1CCC23OC(c4ccccc4N12)C(O)C(O)C3O` (centres undefined), the growth in assay [1] is 111%; in assay [2], 110%; in assay [3], 103%; in assay [4], 100%; in assay [5], 84.9%; in assay [6], 94.5%. Moreover, the growth in assay [7] is 104%.

Turning to `COc1cc(-c2csc(NC(=O)Nc3ccc(C(F)(F)F)cc3)n2)cc(OC)c1OC`, the growth is -8.1% (active) in assay [1]; -26.9% (active) in assay [2]; 14.8% in assay [3]; 0.456% (active) in assay [4]; 5.03% (active) in assay [5]; 19.3% in assay [6]. Also, the growth in assay [7] was 7.27% (active).

Regarding `C=C1C(=O)O[C@H]2[C@H]1CCC(/C=N/c1ncc(Br)cc1N)=C\CC[C@@]1(C)O[C@@H]21`, the growth is 1.35% (active) in assay [1]; 22.6% in assay [2]; -62.7% (active) in assay [3]; -3.68% (active) in assay [4]; -52.6% (active) in assay [5]; 62.2% in assay [6]. Further, the growth in assay [7] was 53.9%.

Take `CC1(c2ccccc2Cl)NC(=O)NC1=O` (centres undefined): the growth was 99% in assay [1]; 105% in assay [2]; 102% in assay [3]; 96.9% in assay [4]; 107% in assay [5]; 92.3% in assay [6]. In assay [7], the growth is 109%.

`C=C(C)[C@@H]1CC[C@]2(C(=O)NCCCO)CC[C@]3(C)[C@H](CC[C@@H]4[C@@]5(C)CCCNC(C)(C)[C@@H]5CC[C@]43C)[C@@H]12`: the growth in assay [1] is 78.5%; in assay [2], 69.9%; in assay [3], 74.9%; in assay [4], 41.5%; in assay [5] it was 53.7%; in assay [6], 74.3%. For the same molecule, the growth in assay [7] is 84.5%.

For `O=C1CC23OC(C(O)c4ccccc4N12)C1C(c2ccccc2)=NOC13` (centres undefined), the growth in assay [1] is 24.6%; in assay [2] it was -28% (active); in assay [3] it was 29.2%; in assay [4], 26.4%; in assay [5], 21.3%; in assay [6], 85.2%. Also, the growth in assay [7] was 28.9%.

For the molecule `COc1cc(-c2csc(NC(=O)Nc3ccc(Cl)cc3)n2)cc(OC)c1OC`, the growth in assay [1] was 31.9%; in assay [2] it was 18.1%; in assay [3], 42.1%; in assay [4], 8.71% (active); in assay [5], 17.8%; in assay [6] it was 38.9%. Further, in assay [7], the growth is 13.4%.

Consider `COCCOCCOCc1n(Cc2ccc3ccccc3n2)c2ccccc2[n+]1Cc1ccc2ccccc2n1`, for which the growth in assay [1] was 9.81% (active); in assay [2], 11%; in assay [3], 36.2%; in assay [4], 9.35% (active); in assay [5], 18.9%; in assay [6] it was 23.2%. Further, the growth in assay [7] was 12%.

As to `COC(=O)c1cc2c3c(cc(O)c2[nH]1)N(C(=O)C1Cc2cc(OC)c(OC)c(OC)c2N1)CC3CCl` (centres undefined), the growth in assay [1] was -84.6% (active); in assay [2], -14% (active); in assay [3], -10.8% (active); in assay [4] it was -5.51% (active); in assay [5], -63.3% (active); in assay [6], -73.2% (active). Also, the growth in assay [7] is -29.4% (active).

For `C[C@@H]1C(=O)[C@@H]2C[C@@H](O)[C@@H](O)C[C@]2(C)[C@H]2CC[C@@]3(C)C(=C12)CC[C@@H]3[C@@](C)(O)[C@H](O)CCC(C)(C)O`, the growth in assay [1] is 102%; in assay [2], 108%; in assay [3], 106%; in assay [4] it was 104%; in assay [5], 103%; in assay [6], 97.3%. Also, the growth in assay [7] was 114%.

On to `Cc1cccc(C)c1NC(=O)CN(CC(C)C)CC(O)COc1ccccc1` (centres undefined), for which the growth is 82.4% in assay [1]; 102% in assay [2]; 93.6% in assay [3]; 83.3% in assay [4]; 86.8% in assay [5]; 95.8% in assay [6]. Moreover, the growth in assay [7] was 100%.

As to `COC(=O)c1cncc(C(=O)Nc2ccc(-n3cnc4ccccc43)cc2)c1`, the growth in assay [1] is 96.1%; in assay [2] it was 105%; in assay [3] it was 112%; in assay [4], 84.7%; in assay [5], 103%; in assay [6] it was 116%. In addition, the growth in assay [7] was 88.4%.

Regarding `COc1ccc([C@H]2[C@@H](F)C(=O)N2c2cc(OC)c(OC)c(OC)c2)cc1F`, the growth is 15.3% in assay [1]; 0.354% (active) in assay [2]; 28.7% in assay [3]; 12.8% in assay [4]; 5.59% (active) in assay [5]; 32.9% in assay [6]. Also, the growth in assay [7] was 10.7%.

Turning to `O=c1[nH]c2ccccc2cc1-c1nc2ccncc2[nH]1`, the growth in assay [1] was 91.3%; in assay [2], 82.8%; in assay [3], 88.4%; in assay [4], 57.2%; in assay [5] it was 63.2%; in assay [6] it was 93.3%. Further, the growth in assay [7] was 22.8%.

With `Cc1ccc(C(=O)O)o1`, the growth was 97.9% in assay [1]; 108% in assay [2]; 107% in assay [3]; 105% in assay [4]; 96.1% in assay [5]; 102% in assay [6]. Moreover, in assay [7], the growth is 96.9%.

For the molecule `O=C(O)c1cn(C2CC2)c2cc(N3CCN(Cc4nnc(Nc5ccccc5)o4)CC3)c(F)cc2c1=O`, the growth in assay [1] was 98.8%; in assay [2] it was 97.6%; in assay [3], 106%; in assay [4], 97.7%; in assay [5], 91.6%; in assay [6], 103%. Also, the growth in assay [7] was 96.7%.

For the origin of these results see PubChem BioAssay (NCI).
